Consider 40 compounds from PubChem BioAssay (NCI).

The panel holds about 83,000 compounds, 20% with a hit somewhere; the sample as a whole holds those more often.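 Method: cells in 96-well plates; compound added at one concentration; 48 h incubation; percent growth measured; values under 10 scored active.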 A number with no mark means an inactive call. Calls of active or inactive are those of the source.

The assay has as its system MDA-MB-468 breast. Briefly: NCI-60 one-dose screen, 48 h (100 = growth as untreated, 0 = no growth, -100 = all killed). Conditions: 10 µM unless noted.
As to `CCCC(=O)Nc1ccc2c(c1)CN1C(=O)c3ccccc3C1=N2`, the growth is 97.8%.
Regarding `CSc1ccc(SC2c3ccc(C)cc3Oc3nc(N)c(C#N)c(N)c32)cc1` (stereo not given), the growth was -75.8% (active).
With `CCN(CC)CCNC(=O)c1c(C)[nH]c(/C=C2\C(=O)Nc3cc(NC(=O)NC(=O)c4ccc(OC)cc4F)ccc32)c1C`, the growth was 75.2%.
The same measure for `O=C(O)c1ccccc1Cc1ccc2c(c1)CCCC2`: 99.6%; for `Oc1ccc(N=Nc2nccs2)c(O)c1`: 48.5%.
In the case of `COc1ccc2c(c1)c(-c1nonc1-c1c[nH]c3ccc(Br)cc13)cn2C` it was 52.4%.
The same measure for `CCOC(=O)CSc1ncnc2c1c(-c1ccccc1)c(-c1ccccc1)n2-c1ccc(C)cc1`: 51.9%.
Consider `CCCCc1nc(Cl)c(CO)n1Cc1ccc(-c2ccccc2-c2nn[nH]n2)cc1`, for which the growth was 96.4%.
The same measure for `CCCCCCCCCCSC(=N)N` (tested in a mixture with another compound): -9.42% (active); for `Cc1ccc(-n2cc(/C=N/NC(=O)c3nc(N)n[nH]3)c(-c3ccc(S(C)(=O)=O)cc3)n2)cc1`: 105%; for `CC1=CC(C)(C)NC(=S)N1c1ccc(S(=O)(=O)O)c2cccc(S(=O)(=O)O)c12`: 107%.
In the case of `O=S(=O)(NCCNc1nccc(-n2cnc3ccccc32)n1)c1ccc(Cl)cc1` it was 101%; in that of `O=C(Nc1cccc(Cl)c1)Nc1nc2ccc([N+](=O)[O-])cc2s1`, -29.1% (active).
With `Cn1c(=O)c2[nH]c(CCCCC(=O)O)nc2n(C)c1=O`, the growth is 121%.
In the case of `COc1cc(-c2nc3cc(Cl)c(Cl)cc3[nH]2)ccc1OCC(=O)N=Nc1c(O)[nH]c2ccccc12` it was -86.3% (active); in that of `Cc1ccc(C)c(NC(=O)c2sc3c(=O)[nH]cnc3c2C)c1`, 67.2%; in that of `O=C(CN1C(=O)NC2NC(=O)NC21)N/N=C/c1ccc(Cl)cc1Cl` (stereo not given), 99.9%.
Take `Cc1ccc(S(=O)(=O)NCCCNc2nc(Nc3ccc(N4CCN(C)CC4)cc3)nc3ccsc23)cc1`: the growth was 12.3%.
In the case of `O=C1/C(=C/c2ccc(Br)cc2)C=C(c2ccccc2)N1CCc1ccccc1` it was 45%; in that of `COc1ccc2[nH]c(=O)c(/C=N/Nc3nc(-c4ccccc4)cs3)c(O)c2c1`, 87.6%.
In the case of `O=S(=O)(NCCCNc1nccc(-c2[nH]c(-c3ccccc3)nc2-c2ccc(F)c(O)c2)n1)c1cccc2ccccc12` it was 48.8%.
In the case of `COc1ccc(/C=C2\CN(Cc3cn(CCNc4ccnc5cc(Cl)ccc45)nn3)C/C(=C\c3ccc(OC)c(OC)c3)C2=O)cc1OC` it was -37.7% (active).
As to `COc1cc(NC(=O)Nc2cccc(-c3cc(=O)c4c(OC)c(OC)c(OC)cc4o3)c2)cc(OC)c1OC`, the growth is 40.4%.
On to `Cc1ccc(C(=O)C2C(=O)C3CCC2C3)cc1` (stereo not given), for which the growth was 100%.
The same measure for `O=C(N/N=C\c1ccc(F)cc1)c1ccc2nc(-c3ccc(Br)cc3)[nH]c2c1`: 34.7%.
For the compound `CN1CCN(c2nc(-c3csc(-c4cccs4)n3)cc3ccccc23)CC1`, the growth is 20.3%.
In the case of `CCN(CC)CCO/N=C1\CC(c2ccc(OC)c(OC)c2)Oc2ccccc21` (stereo not given) it was 80.1%; in that of `COc1cc2c(cc1O)C(=O)CCCC2`, 87.3%.
The same measure for `N#Cc1ccc(-c2csc(Nc3ccc4nc5n(c(=O)c4c3)CCC5)n2)cc1`: 105%.
The same measure for `CSc1nc(N)c(NS(=O)(=O)c2ccc(C(C)=O)cc2)c(=O)[nH]1`: 97%; for `N#CC[C@H](C1CCCC1)n1cc(-c2ncnc3[nH]ccc23)cn1`: 71.3%.
Regarding `COc1ccc(C2=NN(c3ccc(S(N)(=O)=O)cc3)C(c3ccc(Cl)cc3)C2)c(O)c1` (stereo not given), the growth was 61.7%.
For `NNc1c2ccccc2nc2ccccc12`, the growth is 16.4%.
In the case of `O=C(CSc1ncccc1C(=O)O)Nc1ccc(Oc2ccccc2)cc1` it was 101%.
The same measure for `CCCCCCCCCCCCNC(=O)[C@H]1CSC(c2ccsc2)N1` (stereo not given in full): -74.1% (active); for `C#CC(C(C)C)N(CCO)CCCC` (stereo not given): 103%.
The same measure for `Cc1cccc(Cl)c1NC(=O)c1cnc(Nc2cc(N3CCOCC3)cc(S(C)(=O)=O)c2)s1`: 26.7%; for `COc1ccc(-c2onc(N)c2-c2cc(OC)c3c(c2)OCO3)cc1`: -29.2% (active).
With `CNC(=O)c1[nH]cc(-c2ccccc2)c1-c1cc(OC)c2c(c1OC)OCO2`, the growth was 100%.
`COc1ccc2c(c1)OC1=C(C(=O)OC1)C2c1cc(OC)c2c(c1)OCCO2` (stereo not given): the growth is 1.92% (active).
